# Shown are actives, neighbours in structure and some others; about 4.3% of the full set was active somewhere.
# MCF10A rerep: inducers of DNA re-replication in MCF 10A breast cells | Potency, µM (doses to about 46.1 µM), for the others: top-dose activity, positive = re-replication, usual class: activators | hit rate 2.9% among 350,000 | MCF 10A DNA re-replication, Hoechst nuclear intensity, 48 h; also: potency is read from the fitted curve at half-maximal effect; % of control where 0% means no effect; nearly all actives have a fitted effect of over 50% in size
# SW480 rereplic: induces DNA re-replication in SW480 colon adenocarcinoma cells; Potency, µM (highest dose often 46.1 µM), for inactives: at the top dose re-replication activation, usual class: activators; AID 624297; hit rate 1.8% among 340,000; SW480 DNA re-replication, Hoechst DNA content imaging, 48 h; also: potency is read from the fitted curve at half-maximal effect; % of control where 0% means no effect; nearly all actives have a fitted effect of over 55% in size
#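 Image-based DNA-content assay: after two days of treatment, nuclei were labelled with the DNA dye Hoechst and imaged, and hits were compounds raising the count of nuclei showing high fluorescence intensity.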
# uPA generation: cell surface uPA generation inhibition | cell surface uPA generation assay, qHTS | Potency, µM (top dose mostly 38.3 µM), inactives show top-dose activity change, negative = inhibition, usual class: inhibitors | hit rate 0.31% among 330,000 | AID 540303; active = well fitted inhibition curve with a large enough effect; inconclusive = small, poorly fitted or top-dose-only effect; inactive = no such curve, though single readings can be large or run the other way; tested in mouse RAW 264.7 cells; also: potency is read from the fitted curve at half-maximal effect; % is scaled to controls: 0 for no effect and ±100 for the full control effect; nearly all actives have a fitted effect of over 55% in size
# Giardia kill: Giardia lamblia killing | Giardia lamblia trophozoite viability | activity change, % at 7.66 µM, hits read low | hit rate 0.15% among 340,000; in the data active = activity change below about -80%; inconclusive = between about -30% and that limit;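 also: parasites exposed to compound for two days anaerobically before the ATP read; % is scaled to controls: 0 for no effect and ±100 for the full control effect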
#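 Each well holds 100 Giardia trophozoites and compound. After two days (48 hrs) at 37 deg C in anaerobic conditions, ATP is quantified by luminescence.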
# An asterisk follows results filed as active; u = inconclusive; x = no result shown; [ ] = remark or other dose. Unless noted, calls follow the shape of the dose curve; as a rule, active = well fitted activation curve with a large enough effect; inconclusive = small, poorly fitted or top-dose-only effect; inactive = no such curve, though single readings can be large or run the other way.
SMILES,MCF10A rerep,SW480 rereplic,uPA generation,Giardia kill
Cc1nn(-c2ccccc2)c2sc(C(=O)NC3CC3)cc12,12µM*,2%,-11%,1
O=C(CNC(=O)c1cccs1)Nc1cccc(S(=O)(=O)N2CCOCC2)c1,2%,12%,-2%,-2
CN(C)c1ccc(C(=O)/C=C/c2cccnc2)cc1,u,u,u,-7
O=C(COc1ccccc1Cl)NCc1ccco1,2%,-3%,1%,1
c1ccc(CCNc2nc(-c3ccncc3)nc3ccccc23)cc1,u,21µM*,0%,-7
N=c1c(S(=O)(=O)c2ccccc2)cc2c(=O)n3ccccc3nc2n1C1CCCC1,18%,2%,-5%,-12
O=C(NC12CC3CC(CC(C3)C1)C2)c1ccc(-c2ccccc2Cl)o1,16µM*,9%,-6%,-17
CCC(C)c1ccccc1NC(=O)COC(=O)c1ccc2[nH]c3c(c2c1)CCCC3 (centres undefined),8.2µM*,u,-8%,-3
Cc1nnc(N2C(=O)c3cccc4c([N+](=O)[O-])ccc(c34)C2=O)s1,23µM*,u,10µM*,13
CCOC(=O)/C(N=Nc1sc(C(=O)OC)c(C)c1C(=O)OCC)=C(\O)CCl,13%,-4%,-2%,-2
O=C1COc2ccc(S(=O)(=O)N3CCN(c4cccc(C(F)(F)F)c4)CC3)cc2N1,-1%,u,2%,33
CCOC(=O)c1c(C)oc2ccc(OCC(=O)C(C)(C)C)cc12,-1%,-1%[9.22 µM],3%,5
CCOC(=O)c1cc2ccc3ccccc3c2oc1=O,7%,u,5%,0
Cc1cccc2c(C(=O)N3CCN(C(=O)c4ccco4)CC3)cc(-c3cccc(Br)c3)nc12,18µM*,u,-10%,-21
CCC(=O)Oc1oc(-c2ccccc2)nc1C=Nc1ccc(C)cc1,12%,-96%,0%,-3
CC(=O)c1ccc(/C=C/c2nc3ccccc3n2C)o1,18µM*,u,-9%,-13
CC(=O)OCC(=O)[C@@]1(O)CCC2C3C[C@H](C)C4=CC(=O)C=CC4(C)C3C(O)CC21C (some centres undefined),-3%,-1%,x,x
Cc1cc(C(=O)COc2cccnc2[N+](=O)[O-])c(C)n1-c1ccccc1,20%,-1%,1%,-89*
CCOc1ccccc1NC(=O)c1cccc(NC(=O)c2ccco2)c1,6.5µM*,7.3µM*,-16%,-20
COc1ccc(C=C(c2nc3ccccc3s2)c2nc3ccccc3s2)cc1O,13µM*,u,-5%,-5
COCCNC(=O)c1cc(-c2ccccc2OC)on1,u,u,7.1µM*,-12
COc1cc2ccc(=O)oc2c(O)c1OCC=C(C)C,-10%,2.1µM*,-4%,-15
Cc1cc(C)nc(NC(=O)c2ccc([N+](=O)[O-])o2)n1,13µM*,8.2µM*,-2%,u
O=[N+]([O-])c1nn(-c2ccc3c(c2)OCCO3)n(O)c1=NCc1ccc(F)cc1,u,14%,-14%,u
CCCCN(CC)CCNC(=O)c1cc2c(-c3ccc(Cl)cc3)nn(C)c2s1,18µM*,u,1%,1
SMILES,MCF10A rerep,SW480 rereplic,uPA generation,Giardia kill
COc1ccc(NC(=O)CSc2nc(C)cs2)c([N+](=O)[O-])c1,10%,-6%,0%,-7
COc1cc(C(=O)Nc2ccc(C(F)(F)F)cc2)ccc1OCC(=O)N1CCOCC1,4%,u,-4%,-3
CCCCc1cc(=O)oc2cc(OCc3cc(OC)c(OC)c(OC)c3)c(Cl)cc12,10µM*,27%,-1%,-3
N#CCC(=O)N/N=C\c1ccccc1OC/C=C/c1ccccc1,183%,16µM*,u,-2
CCOc1ccc(/C=N/NC(=O)C2CCCC2)c(OCC)c1,5%,0%,0%,-10
COc1ccc(/C=C(\C#N)c2nc3ccccc3[nH]2)cc1O,u,u,-15%,-3
O=[N+]([O-])c1ccc(CN2CCN(c3ccc(F)cc3)CC2)o1,12%,5%,-24%,u
O=C(N/N=C/c1ccc(-n2ccnc2)cc1)c1cccs1,-1%,5%,-3%,0
C=CCn1c(SCC(=O)C(C)(C)C)nnc1-c1ccccn1,-9%,-3%,12%,4
O=C(NCC1CCCN(Cc2cccc(OCCO)c2)C1)c1ccc(F)cc1 (centres undefined),-6%,-7%,4%,-12
CC(C)(O)C#Cc1ccc(C(=O)N2CCN(c3ccccc3)CC2)cc1,u,3.3µM*,25%,-4
CCn1c(SCC(=O)Nc2ccccc2C)nc2nc3c(cc2c1=O)COC(C)(C)C3,-3%,-16%,10%,4
Cc1nnc(C)n1/N=C/c1c(O)ccc2ccccc12,-1%,-2%,4%,92
CC(C)C[C@@H](NC(=O)[C@H](Cc1ccccc1)NC(=O)c1cnccn1)B(O)O,u,0.003µM*,x,x
COc1ccc(S(=O)(=O)N(C)C[C@H]2Oc3c(NC(=O)C4CCCCC4)cccc3C(=O)N([C@H](C)CO)C[C@@H]2C)cc1,-9%,-7%,-9%,17
Cc1cccc(NC(=S)NNC(=O)Cc2ccccc2)c1,-1%,-106%,6%,-11
Cc1ccc(CN2C(=O)N/C(=C\c3ccc(N4CCOCC4)cc3)C2=O)cc1,15%,15µM*,-1%,-4
Cc1[nH]c2ccccc2c1SCC(=O)NNC(=O)Nc1ccc(OC(F)(F)F)cc1,13µM*,-3%,9%,10
O=C(c1ccc(Cl)cc1)C1C2C(=O)N(c3ccccc3)C(=O)C2C2CCCN21 (centres undefined),-10%,-12%,2%,-23
N=c1c(C(=O)NC2CCCC2)cc2c(=O)n3ccccc3nc2n1C1CCCC1,17%,16µM*,0%,1
Cc1cc(=O)oc2cc(OCC3CC(c4ccccc4)=NO3)ccc12 (centres undefined),4.1µM*,5.2µM*,x,7
CC1CCC(NC(=O)c2cccn2C)CC1 (centres undefined),-1%,-2%,2%,-15
O=C(/C=C/c1ccc(Cl)cc1)Nc1ccc(CN2CCOCC2)cc1,16%,u,-4%,-7
Fc1ccc2[nH]c3c(NCc4ccco4)ncnc3c2c1,x,x,x,-11
CC(C)NC1(C#N)CCN(Cc2ccccc2)CC1,-1%,-2%,4%,-3
O=C(NCC(c1cccs1)N1CCOCC1)c1ccc(Cl)cc1 (centres undefined),u,u,-13%,6
O=C1c2ccccc2[C@@H]2C[C@H]3O[C@H]3CCN12,-3%,-6%,8%,-2
O=C(OCc1ccccc1)N1CCC2CC1c1cc(-c3ccc4c(c3)OCO4)ccc12 (centres undefined),-3%,-14%,-9%,-7
CN1CCc2c(n(CC(O)CNCc3ccccc3)c3ccccc23)C1=O (centres undefined),1%,4%,-32%,-8
CCOc1cc2sc(N3CCC(C(=O)Nc4ccc(C(C)C)cc4)CC3)nc2cc1Br,x,x,x,-1

# Bioassay records as filed in PubChem BioAssay.
